# Results as given in publication PMC11062922 (Nature Chemical Biology, 2023).
# Where two headings read alike, the source gives them in different places.
# Key:
# FLT3 = test system: FLT3; set-up: species or system human, MV4-11 + K-562 + COLO205 + SK-N-BE2 + OVCAR-8; conditions: read-out: apparent Kd, n = 1
# MYLK3 = test system: MYLK3; set-up: species or system human, MV4-11 + K-562 + COLO205 + SK-N-BE2 + OVCAR-8; conditions: read-out: apparent Kd; compound concentrations: 100 nM and 1000 nM (sheet 'Samples'), CATDS: 0.63148030600185001; n = 1
# TNIK = test system: TNIK; set-up: species or system human, MV4-11 + K-562 + COLO205 + SK-N-BE2 + OVCAR-8; conditions: read-out: apparent Kd; compound concentrations: 100 nM and 1000 nM (sheet 'Samples'), CATDS: 0.21425546336559301; n = 1
# TTK = test system: TTK; set-up: species or system human, MV4-11 + K-562 + COLO205 + SK-N-BE2 + OVCAR-8; conditions: read-out: apparent Kd, compound concentrations: 100 nM and 1000 nM (sheet 'Samples'), n = 1
# JAK2 = test system: JAK2; set-up: species or system human, MV4-11 + K-562 + COLO205 + SK-N-BE2 + OVCAR-8; conditions: read-out: apparent Kd; compound concentrations: 100 nM and 1000 nM (sheet 'Samples'), CATDS: 0.29115403437322901; n = 1
# PDGFRB = test system: PDGFRB; set-up: species or system human, MV4-11 + K-562 + COLO205 + SK-N-BE2 + OVCAR-8; conditions: read-out: apparent Kd, compound concentrations: 100 nM and 1000 nM (sheet 'Samples'), n = 1
# RIPK3 = test system: RIPK3; set-up: species or system human, MV4-11 + K-562 + COLO205 + SK-N-BE2 + OVCAR-8; conditions: read-out: apparent Kd; compound concentrations: 100 nM and 1000 nM (sheet 'Samples'), CATDS: 0.17836354308348701; n = 1
# STK26 = test system: STK26; set-up: species or system human, MV4-11 + K-562 + COLO205 + SK-N-BE2 + OVCAR-8; conditions: read-out: apparent Kd; compound concentrations: 100 nM and 1000 nM (sheet 'Samples'), CATDS: 0.187537130117577; n = 1
# TTN = test system: TTN; set-up: species or system human, MV4-11 + K-562 + COLO205 + SK-N-BE2 + OVCAR-8; conditions: read-out: apparent Kd; compound concentrations: 100 nM and 1000 nM (sheet 'Samples'), CATDS: 0.25287309010543901; n = 1
# FLT4 = test system: FLT4; set-up: species or system human, MV4-11 + K-562 + COLO205 + SK-N-BE2 + OVCAR-8; conditions: read-out: apparent Kd, compound concentrations: 100 nM and 1000 nM (sheet 'Samples'), n = 1
# PIP4K2C = test system: PIP4K2C; set-up: species or system human, MV4-11 + K-562 + COLO205 + SK-N-BE2 + OVCAR-8; conditions: read-out: apparent Kd; compound concentrations: 100 nM and 1000 nM (sheet 'Samples'), CATDS: 0.16088368333560399; n = 1
# Q6ZSR9 = Q6ZSR9 (human, UniProt Q6ZSR9); set-up: species or system MV4-11 + K-562 + COLO205 + SK-N-BE2 + OVCAR-8; conditions: read-out: apparent Kd; compound concentrations: 100 nM and 1000 nM (sheet 'Samples'), CATDS: 0.15174967066440201; n = 1
# GAK = test system: GAK; set-up: species or system human, MV4-11 + K-562 + COLO205 + SK-N-BE2 + OVCAR-8; conditions: read-out: apparent Kd; compound concentrations: 100 nM and 1000 nM (sheet 'Samples'), CATDS: 0.61346853975848203; n = 1
# STK10 = test system: STK10; set-up: species or system human, MV4-11 + K-562 + COLO205 + SK-N-BE2 + OVCAR-8; conditions: read-out: apparent Kd; compound concentrations: 100 nM and 1000 nM (sheet 'Samples'), CATDS: 0.42195435963049299; n = 1
# Sequence of Q6ZSR9 (Q6ZSR9 whole entry, looked up): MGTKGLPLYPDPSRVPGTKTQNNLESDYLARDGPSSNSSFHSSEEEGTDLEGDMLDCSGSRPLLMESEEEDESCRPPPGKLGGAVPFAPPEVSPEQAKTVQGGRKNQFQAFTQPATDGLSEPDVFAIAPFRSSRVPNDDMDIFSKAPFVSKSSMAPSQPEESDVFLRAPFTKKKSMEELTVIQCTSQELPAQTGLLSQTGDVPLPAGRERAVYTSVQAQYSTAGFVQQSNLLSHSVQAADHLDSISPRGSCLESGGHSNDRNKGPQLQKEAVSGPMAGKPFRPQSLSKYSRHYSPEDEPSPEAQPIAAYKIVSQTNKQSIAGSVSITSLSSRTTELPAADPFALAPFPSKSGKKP
smiles,measurement,setting,value
O=C1Nc2ccccc2/C1=C/Nc1ccc(-n2cncn2)cc1 [GW301789X],potency estimated from few doses,"FLT3; compound concentrations: 100 nM and 1000 nM (sheet 'Samples'), CATDS: 0.22267825375754199",1.37 µM
same,potency estimated from few doses,MYLK3,0.176 µM
same,potency estimated from few doses,TNIK,1.52 µM
same,potency estimated from few doses,TTK; CATDS: 0.19017518811714801,2.18 µM
COc1ccccc1Nc1ncc(-c2ccccc2)o1.Cl [GW577921A],potency estimated from few doses,"FLT3; compound concentrations: 100 nM and 1000 nM (sheet 'Samples'), CATDS: 0.90882717599339502",0.0143 µM
same,potency estimated from few doses,JAK2,0.37 µM
same,potency estimated from few doses,PDGFRB; CATDS: 0.22396051882089299,1.08 µM
Cc1ccc2c(c1)/C(=N/Nc1ccc(S(N)(=O)=O)cc1)C(=O)N2 [GW275944X],potency estimated from few doses,"FLT3; compound concentrations: 100 nM and 1000 nM (sheet 'Samples'), CATDS: 0.260396984763757",0.809 µM
same,potency estimated from few doses,RIPK3,1.7 µM
same,potency estimated from few doses,STK26,1.52 µM
same,potency estimated from few doses,TTK; CATDS: 0.15958246539429699,2.27 µM
same,potency estimated from few doses,TTN,0.851 µM
CCS(=O)(=O)c1ccc(OC)c(Nc2ncc(-c3cccc(OC)c3)o2)c1 [GW580509X],potency estimated from few doses,FLT3; compound concentrations:100 nM and 1000 nM (sheet 'Samples'),1.13 µM
COc1ccc(-c2nn3ncccc3c2-c2ccnc(Nc3ccc(Cl)c(C(F)(F)F)c3)n2)cc1 [GW829115X],potency estimated from few doses,FLT4; CATDS: 1,0.635 µM
COc1cc(Nc2ncc(-c3ccccc3)o2)cc(OC)c1OC [GW627512B],potency estimated from few doses,"FLT3; compound concentrations: 100 nM and 1000 nM (sheet 'Samples'), CATDS: 0.90210431278154302",0.0202 µM
same,potency estimated from few doses,FLT4; CATDS: 0.159173325469706,1.85 µM
same,potency estimated from few doses,PDGFRB; CATDS: 0.20817935834978499,0.858 µM
same,potency estimated from few doses,PIP4K2C,1.79 µM
same,potency estimated from few doses,Q6ZSR9,2.17 µM
COc1ccc(Nc2ncc(-c3ccccc3)o2)cc1OC.Cl [GW575533A],potency estimated from few doses,"FLT3; compound concentrations: 100 nM and 1000 nM (sheet 'Samples'), CATDS: 0.92036474930911705",0.00409 µM
same,potency estimated from few doses,PDGFRB; CATDS: 0.343232825956933,0.0905 µM
C#Cc1cccc(Nc2ncnc3cc(OCCOC)c(OCCOC)cc23)c1.Cl [GW459135A],potency estimated from few doses,GAK,0.949 µM
same,potency estimated from few doses,STK10,2.06 µM
Cl.NS(=O)(=O)c1cccc(Nc2cc(-c3ccc(F)cc3)n[nH]2)c1 [GW824645A_PKIS2],potency estimated from few doses,"FLT3; compound concentrations: 100 nM and 1000 nM (sheet 'Samples'), CATDS: 1",0.342 µM
